Compound activity deposited in PubChem by National Center for Advancing Translational Sciences (NCATS).
IL-1B inflam inh: blocks inflammasome-driven IL-1 beta release. THP-1 LPS/ATP IL-1B secretion, AlphaLISA, 16 h; active compounds read low. activity change, % at 57.5 µM. 4.7% of 360,000 active; in the data active = activity change below about -50%; inconclusive = mostly about -30% to -49%
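THP-1 cells pretreated 1 hr with compounds (up to 57.5 uM final), then stimulated with LPS (250 ng/mL final) plus ATP (1.25 mM final); secreted IL-1B measured by AlphaLISA after 16 hr, decreased signal indicating inhibition.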
12-LOX inh: ALOX12 (human) lipoxygenase inhibition. P18054. purified 12hLO, xylenol orange hydroperoxide absorbance. Potency, µM (doses to about 108 µM), inactives show at the highest dose activity change, negative = inhibition, actives largely listed as inhibitors. 1.1% of 580,000 active; note: potency is the fitted concentration of half-maximal effect
Target sequence (P18054 whole entry, looked up): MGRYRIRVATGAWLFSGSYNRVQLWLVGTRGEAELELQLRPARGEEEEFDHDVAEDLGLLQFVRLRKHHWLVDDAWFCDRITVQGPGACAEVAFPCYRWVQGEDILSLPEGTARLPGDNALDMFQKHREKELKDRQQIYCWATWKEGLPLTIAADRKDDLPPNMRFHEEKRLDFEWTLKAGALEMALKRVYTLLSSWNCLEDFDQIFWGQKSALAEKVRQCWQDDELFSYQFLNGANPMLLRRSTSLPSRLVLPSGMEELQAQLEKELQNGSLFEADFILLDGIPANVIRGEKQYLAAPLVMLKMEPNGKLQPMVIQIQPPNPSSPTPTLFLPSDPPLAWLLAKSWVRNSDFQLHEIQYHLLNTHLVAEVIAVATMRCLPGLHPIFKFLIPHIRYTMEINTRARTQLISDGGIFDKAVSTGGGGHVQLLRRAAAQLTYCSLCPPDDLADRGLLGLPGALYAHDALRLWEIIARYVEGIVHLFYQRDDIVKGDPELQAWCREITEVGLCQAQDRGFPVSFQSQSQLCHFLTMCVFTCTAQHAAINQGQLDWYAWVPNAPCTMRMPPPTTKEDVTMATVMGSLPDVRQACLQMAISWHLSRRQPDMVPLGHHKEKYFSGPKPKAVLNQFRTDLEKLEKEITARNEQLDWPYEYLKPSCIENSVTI
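Purified human 12hLO at 150 nM in 25 mM Hepes, 0.01% Triton X-100, pH 7.0, preincubated 15 min at room temperature with compound. Reaction started with 40 uM arachidonic acid, 30 min at room temperature. Hydroperoxide measured by Fe-xylenol orange, 573/405 nm absorbance ratio.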
DT40 TDP1 CPT: DT40-hTDP1 cell growth loss with CPT; chicken DT40 Tdp1-/-;hTDP1 cells + 20 nM CPT, ATP luminescence, 48 h; Potency, µM (highest dose often 46.2 µM), for the others: at the top dose activity change, negative = growth inhibition, most hits filed as inhibitors; 12% of 420,000 active; AID 686979; note: potency is the fitted concentration of half-maximal effect; nearly all actives have a fitted effect of over 55% in size
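Chicken DT40 Tdp1-/- cells stably complemented with human TDP1 were seeded at 400 cells/well in medium containing 20 nM camptothecin, exposed to pin-transferred compounds, and grown at 37 °C for at least 48 hr. Viability was read as ATP luminescence.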
HT1080 IDH1KD tx: kills HT-1080 cells with IDH1 knockdown; HT-1080 IDH1 knockdown viability, ATP luminescence, 48 h; 2% of 360,000 active; Potency, µM (highest dose often 46.1 µM), without a hit: at the highest dose activity, negative = toxicity, usual class: cytotoxic; AID 686971;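 note: potency is the fitted concentration of half-maximal effect; 0% = DMSO wells and -100% = cell-free medium wells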
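HT-1080-IDH1KD cells (IDH1 knocked down), 750/well in RPMI with 5% FBS, treated with compound 48 h at 37 degrees C. Viability by CellTiter-Glo luminescence, normalised to DMSO and no-cell wells; concentration-response curves classed.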
HT1080-NT tox: kills 2HG-producing HT-1080-NT fibrosarcoma cells. AID 686970. Potency, µM (top dose mostly 46.1 µM), inactives show at the highest dose activity, negative = less viability, actives largely listed as cytotoxic. 1.6% of 360,000 active. HT-1080-NT fibrosarcoma viability, CellTiter-Glo ATP luminescence, 48 h;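 note: NT is the 2HG producing partner of a matched IDH1 knockdown line; potency is the fitted concentration of half-maximal effect; 0% = DMSO-treated cells and -100% = media-only wells without cells; nearly all actives have a fitted effect of over 55% in size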
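HT-1080-NT fibrosarcoma cells (2HG-overproducing), 750 cells/well in RPMI with 5% FBS, dosed after 2 h and incubated 48 h at 37C. CellTiter-Glo luminescence normalized to DMSO and no-cell wells; concentration-response curves fitted and classed.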
TDP1 cell noCPT: qHTS for Inhibitors of human tyrosyl-DNA phosphodiesterase 1 (TDP1): qHTS in cells in absence of CPT; Potency, µM (series often up to 46.2 µM), without a hit: top-dose activity change, negative = growth inhibition, most hits filed as inhibitors; DT40 Tdp1-/- hTDP1 cells, no CPT, ATP luminescence, 48 h; 15% of 420,000 active; note: potency is the fitted concentration of half-maximal effect; nearly all actives have a fitted effect of over 55% in size
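Cells were dispensed at 400 per well, compounds added by pin tool, plates incubated ≥48 hr at 37 °C, then CellTiter-Glo added for 30 min at room temperature before luminescence reading. Line: DT40 Tdp1-/- complemented with hTDP1; camptothecin omitted.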
An asterisk follows results filed as active; ? = inconclusive; nt = not tested or not shown; [ ] = another dose, or the depositor's remark. The full list was thinned out, with hits kept by preference. Unless noted, calls come from the whole dose curve; as a rule, active = well fitted curve in the direction sought with a large enough effect; inconclusive = small, poorly fitted or top-dose-only effect, or another doubt; inactive = no such curve, though single readings can be large; an effect the other way counts as inactive or inconclusive. Unless noted, % is set by controls: 0 for no effect and ±100 for the full control effect.

SMILES	IL-1B inflam inh	12-LOX inh	DT40 TDP1 CPT	HT1080 IDH1KD tx	HT1080-NT tox	TDP1 cell noCPT
CCCCNc1c(-c2cccc(-c3ccc(OC)cc3)c2)nc2ccc(C)cn12	-100*	-20%	23µM*	?	?	18µM*
O=C(Cc1ccsc1)Nc1cccc(Cl)c1	nt	6%	nt	nt	nt	nt
Cc1nc2ccccc2c(=O)n1-c1cccc(NC(=O)c2cccs2)c1	-51*	5%	?	-2%	-5%	?
CCN(CC(=O)Nc1ccccc1C(F)(F)F)C(=O)c1ccc2c(=O)n3c(nc2c1)CCC3	6	482%	8%	11%	13%	13%
CCn1c(=O)n(CC)c2cc(N3CCCC3)c(NC(=O)c3ccccc3F)cc21	?	27%	18µM*	1%	-2%	12µM*
Cc1oc(-c2ccccc2Cl)nc1CS(=O)(=O)CC(=O)NC(C)CCc1ccccc1 (stereo unspecified)	nt	-13%	16µM*	nt	nt	?
O=C(CN1CCCN(S(=O)(=O)c2ccc(Br)cc2)CC1)Nc1cccc(C(F)(F)F)c1	nt	?	21µM*	nt	nt	12µM*
COc1ccc(/C=N/NC(=O)CC(=O)N/N=C/c2ccc(OC)cc2)cc1	-5	-7%	-13%	0%	-5%	?
N#Cc1ccccc1CSc1ncc(C(F)(F)F)cc1Cl	nt	7%	nt	nt	nt	nt
O=C(Nc1cc(Cl)cc(Cl)c1)c1cnn2c(C(F)F)cc(C3CC3)nc12	nt	24%	nt	nt	nt	nt
Cc1nn(C)cc1C(=O)/C=C/c1ccc([N+](=O)[O-])cc1	-99*	4%	?	?	23µM*	18µM*
CCOc1ccc2[nH]cc(C(=O)NCCCN3CCOCC3)c(=O)c2c1	17	10%	19%	3%	2%	-12%
COc1ccc(CN(Cc2cccnc2)S(=O)(=O)c2ccc(-n3cnnn3)c(C)c2)cc1OC	?	?	?	7%[9.24 µM]	-25%	?
COc1ccc(C(NC(=O)c2cccc(Cl)c2)NC(=O)c2cccc(Cl)c2)cc1	nt	9%	nt	nt	nt	nt
COc1ccc(OC)c(-c2noc(N3CCN(c4ccc(Cl)cc4)CC3)n2)c1	nt	-30%	?	nt	nt	15µM*
CN(C)S(=O)(=O)c1ccc(NC(=O)Cc2cc(Cl)c3c(c2)OCCCO3)cc1	nt	0%	nt	nt	nt	nt
O=C(Nc1cc(Sc2ccccn2)cc([N+](=O)[O-])c1)c1ccc([N+](=O)[O-])cc1	-76*	0%	?	?	?	2.1µM*
COc1ccc(N2CCN(C3C(=O)Nc4ccccc4-n4nnnc43)CC2)cc1 (stereo unspecified)	4	-61%	-8%	7%	0%	-26%
CC1(C)Oc2cc3oc(=O)ccc3cc2C[C@@H]1O	24	14%	24%	8%	7%	-9%
C=C(C)Cn1c(=O)c2c(nc(-n3nc(C)c(C)c3C)n2CCC)n(C)c1=O	nt	-14%	nt	nt	nt	nt
Brc1cc2c(cc1CSc1ccccn1)OCCO2	nt	30%	nt	nt	nt	nt
CNc1ncnc2ccc(-c3ccccc3C)cc12	nt	?	13µM*	nt	nt	23µM*
CCOC(=O)C1=C(C)N=c2s/c(=C3/C(=O)Nc4ccccc43)c(=O)n2C1c1ccc(C)cc1 (stereo unspecified)	60	-1%	26µM*	-11%	-16%	23µM*
Nc1ncnc2c1ncn2[C@@H]1O[C@H](COP(=O)(O)OP(=O)(O)CP(=O)(O)O)[C@@H](O)[C@H]1O	nt	16µM*	3%	nt	nt	-8%
NC(=O)c1ccc(N=Cc2ccc([N+](=O)[O-])s2)cc1	-108*	-15%	5.2µM*	2%	?	3.3µM*
SMILES	IL-1B inflam inh	12-LOX inh	DT40 TDP1 CPT	HT1080 IDH1KD tx	HT1080-NT tox	TDP1 cell noCPT
COc1cccc(N2CCN(C(=O)c3ccc4c(c3)N(C)C3CCCCCN3C4=O)CC2)c1 (stereo unspecified)	nt	-19%	nt	nt	nt	nt
CC(C)(C)OC(=O)[C@H](CCCCN)NC(=O)c1nc[nH]c1C(=O)N[C@@H](CCCCN)C(=O)OC(C)(C)C	10	14%	30%	0%	-5%	5%
CCN1CC(CN(C)Cc2nc(-c3ccc(C(F)(F)F)cc3)no2)CC1=O (stereo unspecified)	-8	6%	?	-24%	?	18µM*
Cc1noc(C)c1C(=O)N1CCC(c2nnc(CN(C)C)n2C)CC1	nt	16%	nt	nt	nt	nt
O=C(CSc1nc2ccccc2c(=O)n1-c1ccc(F)cc1)Nc1ccc(N2CCOCC2)cc1	102	?	?	0%	-1%	-26%
O=C(NNc1ccccc1[N+](=O)[O-])Nc1ccc(Cl)c(Cl)c1	-93*	?	?	18µM*	18µM*	?
CCOC(=O)C1(C)/C(=N/Nc2ccccc2OC)C(=O)C(=O)N1c1ccccc1 (stereo unspecified)	2	?	23µM*	-16%	-12%	13µM*
CCc1nc2ccccc2n1Cc1ccc(OC)c(OC)c1	24	0%[57.4 µM]	?	-22%	-13%	?
Cc1ccc(S(=O)(=O)Oc2ccc3c(c2)O/C(=C\c2cccnc2)C3=O)cc1	-9	nt	?	-15%	11%[9.24 µM]	21µM*
Cc1ccc(-c2noc(CSc3nnc(-c4ccncc4)n3-c3ccc(C)cc3)n2)cc1	0	0%	21µM*	?	-24%	16µM*
COC(=O)C1=C(C)OC(N)=C(C#N)C1c1ccc(-c2ccccc2)cc1 (stereo unspecified)	nt	35µM*	nt	nt	nt	nt
COc1ccccc1N1CCN(C2=NS(=O)(=O)c3ccccc32)CC1	19	-20%	-26%	-3%	2%	?
C[C@H](CO)N1C[C@H](C)[C@@H](CN(C)S(=O)(=O)c2ccccc2F)Oc2ncc(C#Cc3cccnc3)cc2C1=O	-6	?	?	-5%	-9%	15µM*
CC(C)(C)c1ccc(-c2cc(C[C@H]3CNCC[C@H]3CC(=O)NCc3cccnc3)no2)cc1	nt	28µM*	nt	nt	nt	nt
Cc1ccc(NC(=O)c2ccc3c(c2)CCN3S(C)(=O)=O)cc1C	-18	0%	-110%	-13%	-20%	?
CCOC(=O)c1sc(NC(=O)c2cccs2)cc1C	?	0%	?	?	-26%	?
COc1cc(C2c3sc(=O)[nH]c3SC3C(=O)N(c4ccc(Br)cc4)C(=O)C32)ccc1O (stereo unspecified)	1	40µM*	1%	-3%	-7%	-9%
O=S(=O)(/N=S1\CC=CCN1S(=O)(=O)c1ccccc1)c1ccccc1 (stereo unspecified)	-86*	?	?	?	?	21µM*
CN(Cc1ccon1)Cc1ccccc1OCC(O)CN1CCCCC1 (stereo unspecified)	nt	49%	nt	nt	nt	nt
CCOCCCn1c(C)nc2c(c1=O)c1nc3ccccc3nc1n2CCC1=CCCCC1	-73*	?	?	?	?	?
